# Source: PubChem BioAssay (NCATS)
# Where “and” joins values, the source holds several entries; their conditions need not be identical. Equal entries are not always repeated. Results filed as inconclusive are left out. Where a call stands in place of a potency, no number is given. Some compounds were tested as several samples or in several runs, with calls that do not always agree. Calls of active or inactive are those of the source. Unless noted, calls follow the shape of the dose curve; as a rule, active = well fitted curve in the direction sought with a large enough effect; inconclusive = small, poorly fitted or top-dose-only effect, or another doubt; inactive = no such curve, though single readings can be large; an effect the other way counts as inactive or inconclusive.
# Key:
# [1] = qHTS assay for small molecule antagonists of retinoid X receptor alpha signaling (AID 588546; active = well fitted inhibition curve with a large enough effect in the signal ratio, with a control signal flat, not every such curve was filed as active; the % refers to the signal ratio; also: potency is read from the fitted curve at half-maximal effect;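 as to max response: cells stimulated with 9-cis-retinoic acid as agonist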); conditions: HEK293T RXRa-UAS-bla, beta-lactamase ratio, antagonist mode; measured here: W530 green channel, cytotoxicity proxy
# How it was run: (§1)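 Beta-lactamase reporter inhibition, read as CCF4 fluorescence ratio (ex 405, em 460/530 nm) after 2 h at RT. HEK293T UAS-bla cells, 2500/well, were stimulated with 9-cis-RA at 500 or 100 nM final alongside test compound for 18 h at 37 C.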
# [2] = biological target: Retinoic acid receptor RXR-alpha (Homo sapiens) (UniProt P19793); assay: as above; conditions: HEK293T RXRa-UAS-bla, beta-lactamase ratio, antagonist mode
# How it was run: as §1
# [3] = biological target: Thyroid hormone receptor beta (Homo sapiens) (UniProt P10828); assay: qHTS assay for small molecule antagonists of thyroid hormone receptor beta signaling (AID 588547; active = well fitted inhibition curve with a large enough effect in the signal ratio, with a control signal flat, not every such curve was filed as active; the % refers to the signal ratio;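 also: cells stimulated with 0.4 nM T3 agonist during compound exposure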); conditions: TR-UAS-bla HEK293, beta-lactamase ratio, antagonist mode, 18 h
# How it was run: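 TR-UAS-bla GripTite HEK293 cells in 2% charcoal/dextran FBS medium were preincubated 4 h at 37 C, given compound (0.59 nM to 92 uM) plus 0.4 nM T3 (final) for 18 h, then CCF4 for 2 h at RT; Hill fit gave IC50.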
# [4] = biological target: Voltage-gated inwardly rectifying potassium channel KCNH2 (Homo sapiens) (UniProt Q12809); assay: qHTS Assay for Small Molecule Inhibitors of the Human hERG Channel Activity (AID 588834); conditions: U2OS BacMam hERG, FluxOR thallium flux fluorescence; series mostly up to 46.1 µM;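 also: lower thallium flux fluorescence means stronger hERG block; nearly all actives have a fitted effect of over 50% in size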; also: potency is read from the fitted curve at half-maximal effect
# How it was run: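 Homogeneous FluxOR thallium flux assay using hERG-expressing U2OS cells (BacMam). Compound treatment about 10 minutes preceded stimulation; reduced fluorescence taken as channel block.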
# [5] = biological target: Luciferin 4-monooxygenase (Photinus pyralis) (UniProt P08659); assay: Biochemical firefly luciferase enzyme assay for NPC (AID 624030);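 also: purified P. pyralis luciferase at 10 nM with luciferin and ATP substrate; nearly all actives have a fitted effect of over 70% in size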; conditions: purified P. pyralis luciferase, luminescence, 5 min; series mostly up to 58.6 µM
# How it was run: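 Counter-screen for direct inhibition of the luciferase enzyme by approved-drug library compounds, run at 10 nM enzyme in 50 mM Tris acetate (final). Luminescence was read within 5 min of enzyme-buffer addition and normalized to PTC124 versus DMSO (0%).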
# [6] = S16 Schwann cell viability assay (CellTiter-Glo assay) (AID 624031); conditions: S16 rat Schwann cells viability, 24 h; series mostly up to 57.5 µM;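 also: cellular ATP luminescence as a viability measure; nearly all actives have a fitted effect of over 70% in size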
# How it was run: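 Native S16 rat Schwann cells in DMEM/10% FBS without phenol red were incubated overnight, then exposed to compounds for 24 h at 37 °C/5% CO2. Viability was read as ATP luminescence (CellTiter-Glo), normalized to no-cell wells and DMSO (0%).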
# [7] = S16 Schwann cell PMP22 intronic element beta-lactamase assay (AID 624044; calls by dose curve; also: nearly all actives have a fitted effect of over 15% in size); conditions: S16 rat Schwann cells, PMP22 element beta-lactamase FRET, 24 h; series mostly up to 38.3 µM
# How it was run: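 Beta-lactamase reporter under a PMP22 intronic regulatory element in stable S16 rat Schwann cells; 24 h compound exposure. 460 nm blue signal normalized between DMSO (0%) and potassium clavulanate, with 535 nm FRET tracking viability; curves classed by r2 and response.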
# [8] = qHTS assay for small molecule agonists of the antioxidant response element (ARE) signaling pathway (AID 651741; active = well fitted activation curve with a large enough effect in the signal ratio; the % refers to the signal ratio); conditions: HepG2 ARE-bla reporter, beta-lactamase FRET ratio, 16 h; series mostly up to 96 µM
# How it was run: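 Reporter: beta-lactamase under ARE, stably in HepG2. Exposure: 16 h, 37 C, compounds delivered in DMSO by pin tool after 5 h cell preincubation. Readout: FRET substrate fluorescence after 2 h at RT.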
# [9] = qHTS assay for small molecule activators of the p53 signaling pathway (AID 651743; active = well fitted activation curve with a large enough effect in the signal ratio, not every such curve was filed as active; the % refers to the signal ratio); conditions: HCT-116 p53RE-bla, beta-lactamase FRET ratio, 16 h; activation: stronger effect = higher value
# How it was run: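 Agonist-mode quantitative HTS in HCT-116 cells carrying a p53-response-element beta-lactamase reporter; 16 h compound treatment at 37 C, then FRET substrate loading for 2 h at room temperature and fluorescence read.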
# [10] = qHTS assay for small molecule activators of the nuclear factor-kappa B (NF-kB) signaling pathway (AID 651749; active = well fitted activation curve with a large enough effect in the signal ratio; the % refers to the signal ratio); conditions: NF-kB-bla ME-180 cells, beta-lactamase FRET ratio, 16 h; stronger effect = higher value
# How it was run: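 Human ME-180 cervical cells with an NF-kB-bla construct; compounds added via 23 nL pin transfer, DMSO as vehicle; incubation 16 hr. Reporter activity measured by FRET disruption.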
# [11] = S16 Schwann cell PMP22 intronic element firefly luciferase assay (AID 624032); conditions: S16 rat Schwann cells, PMP22 element FLuc, 24 h; series mostly up to 57.5 µM; also: nearly all actives have a fitted effect of over 30% in size
# How it was run: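 Rat S16 Schwann cells stably carrying a PMP22 intronic element-driven Fluc reporter were seeded overnight, then exposed to compounds for 24 h at 37 °C. Luminescence was normalized to PTC124 (positive control) and DMSO (0% activity).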
# [12] = biological target: Tumor necrosis factor (Homo sapiens) (UniProt P01375); assay: qHTS assay to identify small molecules that stimulate Tumor Necrosis Factor-alpha (TNF-alpha) secretion (AID 651757; active = well fitted curve in the direction sought with a large enough effect in the signal ratio; the % refers to the signal ratio); conditions: Human cells, HTRF 665/615 ratio; series mostly up to 92.2 µM
# How it was run: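 Secreted TNF-alpha quantified by TR-FRET sandwich of two labeled anti-TNF-alpha antibodies, incubated 3 hr at room temperature. Preceded by 17 hr, 37 C compound treatment of THP-1 cells at 3000 cells/well.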
# [13] = qHTS assay for small molecule disruptors of the mitochondrial membrane potential - 1 hr assay (AID 651754; calls by dose curve; also: nearly all actives have a fitted effect of over 35% in size); conditions: series mostly up to 92.2 µM
# How it was run: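 Mitochondrial potential in living HepG2 cells after 1 hr compound treatment at 37C was read with Mito-MPS dye added for a further 30 min. Red aggregate and green monomer fluorescence were measured; loss of potential leaves dye as cytoplasmic monomers.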
# Sequence of Luciferin 4-monooxygenase (Photinus pyralis) (P08659 whole entry, looked up): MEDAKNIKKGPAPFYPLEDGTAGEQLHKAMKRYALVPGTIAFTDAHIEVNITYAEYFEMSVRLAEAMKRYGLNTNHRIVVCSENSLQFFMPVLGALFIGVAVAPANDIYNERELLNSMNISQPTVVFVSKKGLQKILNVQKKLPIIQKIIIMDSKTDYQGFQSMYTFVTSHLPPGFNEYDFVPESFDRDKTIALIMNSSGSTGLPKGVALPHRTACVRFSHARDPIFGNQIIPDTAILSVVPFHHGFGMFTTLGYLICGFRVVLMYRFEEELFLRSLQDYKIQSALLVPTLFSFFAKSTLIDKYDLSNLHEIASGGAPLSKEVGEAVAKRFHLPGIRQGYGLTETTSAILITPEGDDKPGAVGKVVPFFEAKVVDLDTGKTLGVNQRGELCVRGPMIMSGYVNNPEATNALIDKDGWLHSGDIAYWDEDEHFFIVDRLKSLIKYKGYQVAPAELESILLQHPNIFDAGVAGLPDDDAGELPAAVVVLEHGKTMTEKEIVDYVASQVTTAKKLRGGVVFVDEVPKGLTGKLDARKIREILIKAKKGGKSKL
# Sequence of Thyroid hormone receptor beta (Homo sapiens) (P10828 whole entry, looked up): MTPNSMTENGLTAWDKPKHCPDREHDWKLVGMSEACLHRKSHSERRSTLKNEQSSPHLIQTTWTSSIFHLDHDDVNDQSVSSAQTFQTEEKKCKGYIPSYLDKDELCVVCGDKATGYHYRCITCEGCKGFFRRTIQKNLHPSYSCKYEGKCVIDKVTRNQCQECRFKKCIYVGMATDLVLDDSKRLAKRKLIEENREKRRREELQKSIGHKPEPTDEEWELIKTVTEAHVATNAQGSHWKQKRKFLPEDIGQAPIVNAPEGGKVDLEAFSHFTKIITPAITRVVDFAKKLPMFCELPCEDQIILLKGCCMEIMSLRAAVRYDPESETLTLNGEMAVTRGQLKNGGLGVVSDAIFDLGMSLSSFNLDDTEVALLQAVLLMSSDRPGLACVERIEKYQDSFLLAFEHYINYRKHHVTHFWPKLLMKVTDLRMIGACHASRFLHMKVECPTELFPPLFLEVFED
# Sequence of Retinoic acid receptor RXR-alpha (Homo sapiens) (P19793 whole entry, looked up): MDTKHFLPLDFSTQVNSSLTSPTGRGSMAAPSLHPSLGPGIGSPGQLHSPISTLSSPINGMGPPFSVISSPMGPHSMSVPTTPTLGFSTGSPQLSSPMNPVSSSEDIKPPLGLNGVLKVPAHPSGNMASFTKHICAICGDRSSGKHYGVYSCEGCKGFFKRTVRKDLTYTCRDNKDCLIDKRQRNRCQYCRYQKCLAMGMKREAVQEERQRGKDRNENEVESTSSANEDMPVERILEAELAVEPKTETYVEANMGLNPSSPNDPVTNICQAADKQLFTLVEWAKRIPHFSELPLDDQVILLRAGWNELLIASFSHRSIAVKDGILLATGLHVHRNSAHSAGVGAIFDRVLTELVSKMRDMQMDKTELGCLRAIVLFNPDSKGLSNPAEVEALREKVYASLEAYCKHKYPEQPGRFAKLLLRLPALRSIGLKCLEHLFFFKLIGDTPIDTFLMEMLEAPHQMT
# Sequence of Voltage-gated inwardly rectifying potassium channel KCNH2 (Homo sapiens) (Q12809 whole entry, looked up): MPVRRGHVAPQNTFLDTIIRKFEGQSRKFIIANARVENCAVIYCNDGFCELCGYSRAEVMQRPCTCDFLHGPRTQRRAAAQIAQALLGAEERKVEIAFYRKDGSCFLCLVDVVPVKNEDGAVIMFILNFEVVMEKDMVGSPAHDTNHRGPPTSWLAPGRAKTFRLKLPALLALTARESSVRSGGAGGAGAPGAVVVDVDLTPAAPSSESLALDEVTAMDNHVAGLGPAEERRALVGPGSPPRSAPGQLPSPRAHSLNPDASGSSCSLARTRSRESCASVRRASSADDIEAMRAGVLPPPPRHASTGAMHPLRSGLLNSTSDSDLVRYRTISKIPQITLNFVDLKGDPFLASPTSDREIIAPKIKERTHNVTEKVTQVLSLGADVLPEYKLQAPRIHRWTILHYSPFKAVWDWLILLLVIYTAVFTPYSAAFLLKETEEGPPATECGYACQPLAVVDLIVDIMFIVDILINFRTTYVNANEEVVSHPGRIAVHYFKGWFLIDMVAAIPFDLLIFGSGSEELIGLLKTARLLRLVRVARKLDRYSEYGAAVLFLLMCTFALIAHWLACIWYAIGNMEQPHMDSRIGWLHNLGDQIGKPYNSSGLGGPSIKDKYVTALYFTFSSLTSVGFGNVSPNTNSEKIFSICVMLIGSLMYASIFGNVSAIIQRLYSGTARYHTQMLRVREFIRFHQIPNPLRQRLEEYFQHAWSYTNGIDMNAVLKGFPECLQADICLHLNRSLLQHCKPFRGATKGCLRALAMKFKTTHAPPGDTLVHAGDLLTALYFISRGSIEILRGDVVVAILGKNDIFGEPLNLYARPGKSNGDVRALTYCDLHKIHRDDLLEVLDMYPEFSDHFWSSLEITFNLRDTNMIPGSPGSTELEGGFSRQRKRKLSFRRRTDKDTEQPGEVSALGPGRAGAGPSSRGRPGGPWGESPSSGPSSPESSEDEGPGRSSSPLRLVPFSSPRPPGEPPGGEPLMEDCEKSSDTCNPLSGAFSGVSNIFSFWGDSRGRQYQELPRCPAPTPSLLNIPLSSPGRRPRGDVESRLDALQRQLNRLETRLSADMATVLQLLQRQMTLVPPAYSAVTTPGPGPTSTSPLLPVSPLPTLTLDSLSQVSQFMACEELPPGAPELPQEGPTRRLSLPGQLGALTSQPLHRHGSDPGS
# Sequence of Tumor necrosis factor (Homo sapiens) (P01375 whole entry, looked up): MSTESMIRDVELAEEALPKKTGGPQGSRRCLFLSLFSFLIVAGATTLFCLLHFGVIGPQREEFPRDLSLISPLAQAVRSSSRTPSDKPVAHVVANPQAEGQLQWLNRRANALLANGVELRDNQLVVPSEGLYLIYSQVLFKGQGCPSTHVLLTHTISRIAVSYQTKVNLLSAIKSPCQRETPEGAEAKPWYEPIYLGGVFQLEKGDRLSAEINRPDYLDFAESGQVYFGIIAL
structure (smiles),measurement,setting,value
CCCCCCCCCCCCCCCC(=O)O,max response,[1],-11.4%
same,max response,[2],0.179% (inactive)
same,activity change % (negative = inhibition),[3],13.6% (inactive)
same,Potency,[4],inactive
same,Potency,[5],inactive
same,Potency,[6],inactive
same,Potency,[7],inactive
same,Potency,[8],inactive
same,activation,[9],1.38% (inactive)
same,activation,[10],-0.401% (inactive)
CCCCCCCCCCCCCC(=O)OC(C)C,max response,[1],-10.1%
same,max response,[2],7.8% (inactive)
same,Potency,[4],inactive
same,Potency,[5],inactive
same,Potency,[6],inactive
same,Potency,[11],inactive
same,Potency,[8],inactive
same,activation,[9],-0.604% (inactive)
same,activation,[10],0.876% (inactive)
C[C@H]1[C@H]2CC[C@H]3[C@@H]4CC=C5C[C@@H](N(C)C)CC[C@]5(C)[C@H]4CC[C@]23CN1C,Potency,[4],inactive
CCOc1ccccc1C(N)=O,max response,[1],-1.33%
same,max response,[2],0.966% (inactive)
same,activity change % (negative = inhibition),[3],7.81% (inactive)
same,Potency,[4],inactive
same,Potency,[5],inactive
same,Potency,[6],inactive
same,Potency,[11],inactive
same,Potency,[8],inactive
same,activation,[9],1.59% (inactive)
same,outcome,[12],inactive
CCCCOC(=O)CC(CC(=O)OCCCC)(OC(C)=O)C(=O)OCCCC,max response,[1],-7.31%
same,max response,[2],-5.69% (inactive)
same,activity change % (negative = inhibition),[3],12.8% (inactive)
same,Potency,[8],inactive
same,activation,[9],-5.7% (inactive)
same,activation,[10],-0.845% (inactive)
NCCNc1cccc2ccccc12,max response,[1],2.26% and -22%
same,Potency,[2],44.7 µM (active)
same,max response,[2],-21.1% (inactive)
same,activity change % (negative = inhibition),[3],-5.49% (inactive)
same,Potency,[4],inactive
same,Potency,[5],inactive
same,Potency,[7],inactive
same,Potency,[8],inactive
same,activation,[9],1.04% (inactive)
same,activation,[10],-0.261% (inactive) and 2.79% (inactive)
same,Potency,[13],inactive
CO[C@H]1C=CO[C@@]2(C)Oc3c(C)c(O)c4c(O)c(c(/C=N/N5CCN(C)CC5)c(O)c4c3C2=O)NC(=O)/C(C)=C\C=C[C@H](C)[C@H](O)[C@@H](C)[C@@H](O)[C@@H](C)[C@H](OC(C)=O)[C@@H]1C,Potency,[4],inactive
CCCN(CCc1cccs1)[C@H]1CCc2c(O)cccc2C1,Potency,[4],1 µM (active)
same,Potency,[5],inactive
N#C/C(=C1\SCC(c2ccccc2Cl)S1)n1ccnc1 (stereo unspecified),Potency,[4],inactive
CCC(Cc1c(I)cc(I)c(N)c1I)C(=O)O (stereo unspecified),Potency,[4],inactive
CCN[C@@H]1C[C@H](N)[C@@H](OC2OC(CN)=CCC2N)[C@H](O)[C@H]1O[C@H]1OC[C@](C)(O)[C@H](NC)[C@H]1O (stereo partly specified),Potency,[4],inactive
C#C[C@]1(O)CC[C@H]2[C@@H]3[C@H](C)CC4=C(CCC(=O)C4)[C@H]3CC[C@@]21C,Potency,[4],inactive
CCC1NC(=O)c2cc(S(N)(=O)=O)c(Cl)cc2N1 (stereo unspecified),Potency,[4],inactive
C[C@@H](O)[C@H]1C(=O)N2C(C(=O)O)=C([C@H]3CCCO3)S[C@H]12,Potency,[4],inactive
CC[C@]12CCCN3CCc4c(n(c5ccccc45)C(=O)C1)[C@@H]32,Potency,[4],0.447 µM (active)
OC[C@H]1O[C@@H](Oc2ccc(O)cc2)[C@H](O)[C@@H](O)[C@@H]1O,Potency,[4],inactive
CC(=O)O[C@]1(C(C)=O)CC[C@H]2[C@@H]3C=C(C)C4=CC(=O)CC[C@]4(C)[C@H]3CC[C@@]21C,Potency,[4],inactive
CCN1CCCC(OC(=O)C(c2ccccc2)c2ccccc2)C1 (stereo unspecified),Potency,[4],7.94 µM (active)
CC(=C(CCOC(=O)C(C)C)SSC(CCOC(=O)C(C)C)=C(C)N(C=O)Cc1cnc(C)nc1N)N(C=O)Cc1cnc(C)nc1N,Potency,[4],inactive
